Screens from PubChem BioAssay.
Shown are actives, neighbours in structure and some others; about 12% of the full set was active somewhere.
JMJD2A Tudor inh: blocks the human JMJD2A Tudor domain; O75164; AlphaScreen JMJD2A-Tudor / H3K4me3 peptide binding; Potency, µM (series often up to 114 µM), most hits filed as inhibitors; 4.4% of 390,000 active; further: nearly all actives have a fitted effect of over 50% in size
Sfp inh: inhibitors of Bacillus subtilis Sfp phosphopantetheinyl transferase. Q9F4F7. 3.5% of 310,000 active. AID 1490. Potency, µM, hits mostly inhibitors. Biochemical Sfp PPTase activity, qHTS;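 further: the enzyme is Sfp with the accession as filed and its product quenches rhodamine fluorescence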
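After 15 min at room temperature with compound, 15 nM Sfp received 5 uM rhodamine-CoA plus 12.5 uM BHQ-2-ybbR (50 mM Hepes pH 7.6, 10 mM MgCl2). Rate came from the fluorescence difference over 30 min, ex 525/em 598 nm.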
BAZ2B inh: blocks human BAZ2B; Potency, µM (series often up to 114 µM), usual class: inhibitors; AID 504333; 4.4% of 360,000 active; Q9UIF8; AlphaScreen BAZ2B-H3K14Ac peptide displacement; further: nearly all actives have a fitted effect of over 60% in size
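Multi-concentration screen (max 110 uM) measuring displacement of acetylated histone H3 peptide from BAZ2B by AlphaScreen, using 50 nM protein, 50 nM peptide and 10 ug/mL streptavidin donor plus Ni-chelate acceptor beads.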
G9a inh: G9a (human) methyltransferase inhibition; G9a H3K9 monomethylation, AlphaScreen, 2 h; Potency, µM (top dose mostly 102 µM), actives largely listed as inhibitors; AID 504332; 8.8% of 350,000 active; Q96KQ7; further: nearly all actives have a fitted effect of over 75% in size
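Using a bead-based AlphaScreen, monomethylated H3K9 product from 2 h room-temperature reactions (G9a 20 nM, peptide 500 nM, SAM 20 uM) was detected with 0.5 ug/mL rabbit anti-H3K9me1 antibody.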
HP1b chromo inh: HP1-beta chromodomain-methylated histone interaction inhibition; P83916; AlphaScreen HP1-beta / biotin-H3K9me3 peptide binding; Potency, µM (highest dose often 114 µM), actives largely listed as inhibitors; 0.56% of 390,000 active; further: nearly all actives have a fitted effect of over 70% in size
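Compound inhibition of the preformed complex between 50 nM HP1-beta and 50 nM biotinylated H3K9me3 peptide was read by AlphaScreen. Buffer was PBS pH 7.4 with 0.01% Tween-20. Incubations ran 30 min at room temperature, with 10 ug/mL donor/acceptor beads.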
Of the large screens only hits and unclear results are named; the others gave an inactive call. The call rests on the fitted dose curve; in most records, active means well fitted curve in the direction sought with a large enough effect; inconclusive means small, poorly fitted or top-dose-only effect, or another doubt; inactive means no such curve, though single readings can be large; an effect the other way counts as inactive or inconclusive.

CN(C)c1ccc(NC(=O)Cn2cc(S(=O)(=O)Cc3ccccc3Cl)c3ccccc32)cc1	JMJD2A Tudor inh inconclusive, BAZ2B inh 25.1µM, G9a inh 5.01µM (no result: Sfp inh)
COc1cc(/C=C(\C#N)C(=O)c2c[nH]c3ccccc23)cc(OC)c1O	JMJD2A Tudor inh 50µM, G9a inh 11µM, HP1b chromo inh inconclusive (no result: BAZ2B inh)
CC(C)=CCC/C(C)=C/CO/N=C1/C[C@@H](O)[C@@H](O)[C@@H]2[C@@H]3C(=O)N(C4CCCCC4)C(=O)[C@H]3CC[C@H]12	none (no result: JMJD2A Tudor inh, BAZ2B inh, G9a inh, HP1b chromo inh)
Cc1ccc(-n2ccc(=O)c(C(=O)Nc3ccc(S(=O)(=O)Nc4nccs4)cc3)n2)cc1	BAZ2B inh inconclusive
COc1ccc(N(CC(=O)Nc2cccc(C(C)=O)c2)S(=O)(=O)c2ccc(NC(C)=O)cc2)cc1	none (no result: G9a inh)
CCOc1ccc(N)cc1OC	JMJD2A Tudor inh inconclusive, BAZ2B inh inconclusive, G9a inh 50.1µM
Cc1ccc(-n2[nH]c(C)c(C=Nc3ccc(S(=O)(=O)Nc4nc(C)cc(C)n4)cc3)c2=O)c(C)c1	JMJD2A Tudor inh inconclusive
COc1ccc(NC(=O)c2ccc(NC(=O)c3cccs3)cc2)cc1	none (no result: G9a inh)
Cc1ccc(Nc2nc3c(s2)CCC3)c(C)c1	Sfp inh inconclusive, G9a inh inconclusive
COC(=O)c1c(NC(=O)C2COc3ccccc3O2)sc2c1CCN(C(C)=O)C2 (configuration not stated)	none
CCOC(=O)c1c(-c2ccc(OC)cc2)csc1NC(=O)CCN1C(=O)c2ccccc2C1=O	Sfp inh 50.1µM, G9a inh inconclusive
C=CCn1c(=O)c2ccccc2n2c(=S)[nH]nc12	JMJD2A Tudor inh 7.94µM, G9a inh 7.94µM
Cc1ccc(-n2c(Cn3nc(C(F)F)cc3C(F)F)n[nH]c2=S)cc1	JMJD2A Tudor inh 79µM, G9a inh 1.1µM
O=C(NC(=S)Nc1ccc(S(=O)(=O)Nc2nccs2)cc1)c1ccc(F)cc1	BAZ2B inh inconclusive, G9a inh 10µM
COc1ccc(OC)c(NC(=S)N(CCc2c(C)[nH]c3ccc(C)cc23)Cc2cccs2)c1	JMJD2A Tudor inh inconclusive, BAZ2B inh inconclusive, G9a inh 44.7µM
COc1ccc(-n2nc(C(=O)NCC(=O)NCCCN3CCCCCC3)c3ccccc3c2=O)cc1Cl	G9a inh 25µM
O=C(Nc1ccc(-n2cccn2)cc1)C1CCN(Cc2ccccn2)CC1	JMJD2A Tudor inh 22.4µM, BAZ2B inh inconclusive, G9a inh 35.5µM
O=C(Cn1c(=O)oc2ccccc21)N1CCN(S(=O)(=O)c2ccccc2)CC1	none (no result: Sfp inh)
Cc1ccc(S(=O)(=O)/N=C(\N)Nc2nc(C)c3ccccc3n2)cc1	Sfp inh 89µM
Cc1o[nH]c(=O)c1CC[C@H](N)C(=O)O	Sfp inh 79.4µM (no result: JMJD2A Tudor inh, BAZ2B inh, G9a inh, HP1b chromo inh)
COC(=O)c1ccccc1NC(=O)/C=C/c1ccco1	Sfp inh 50µM
c1ccc(-c2c(-c3ccccc3)n(Cc3ccco3)c3ncnc(NCCCn4ccnc4)c23)cc1	JMJD2A Tudor inh 45µM, Sfp inh 63µM, BAZ2B inh 32µM, G9a inh inconclusive, HP1b chromo inh inconclusive
COc1ccc(S(=O)(=O)NCC(c2ccco2)N2CCN(c3ccc(F)cc3)CC2)cc1C (configuration not stated)	JMJD2A Tudor inh inconclusive, G9a inh inconclusive (no result: Sfp inh)
COc1ccc(CSc2nnnn2Cc2ccccc2)cc1OC	none
COc1ccc(NC(=S)c2ccncc2)cc1	none
COc1cc([C@@H]2C[C@H]3CN(c4ccccc4)C(=O)[C@]34CCCN24)cc(OC)c1OC	none (no result: G9a inh)
O=C(c1ccccc1)c1coc2ccc(O)c(Cl)c12	Sfp inh inconclusive, G9a inh inconclusive
CCc1ccccc1NCc1nnc2n1CCCCC2	none (no result: Sfp inh)
CCc1c(C)sc(NC(=O)c2cccs2)c1C#N	Sfp inh inconclusive, G9a inh 12.6µM
O=C(COc1cccc2c1CCN(Cc1ccc(Br)cc1)C2=O)N1CCOCC1	none
COc1cccc(-c2ncc3ccccc3c2COC(=O)N(C)C)c1	none (no result: Sfp inh)
COc1ccc(-n2nc(C(=O)NCC(=O)Nc3ccc(F)cc3)c3ccccc3c2=O)cc1	none
COc1ccc(S(=O)(=O)Nc2ccncc2)c(C)c1C	Sfp inh 89µM
O=[N+]([O-])c1ccc(-c2csc(N/N=C/c3cccnc3)n2)cc1	BAZ2B inh inconclusive (no result: G9a inh)
O=C(CNCc1ccccc1Cl)Nc1ccc(C(=O)N2CCCCC2)cc1	JMJD2A Tudor inh inconclusive, Sfp inh inconclusive, BAZ2B inh 22µM, G9a inh 5.6µM, HP1b chromo inh inconclusive
O=C(O)c1ccc(N/N=C/c2ccc(F)c(F)c2)cc1	G9a inh 4.5µM
